Data published in PubChem BioAssay (NCI).
The panel holds about 79,000 compounds, 15% with a hit somewhere; the sample as a whole holds those more often. A number with no mark means an inactive call. Active and inactive are the calls of the source. Cut-off read from the data, not from the text of the source: active = growth inhibition above about 70%; inactive = the rest.

Assay: NCI Yeast Anticancer Drug Screen. Data for the cln2 rad14 strain (AID 165);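 note: 0% = growth equal to vehicle treated cultures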
Conditions: S. cerevisiae cln2 rad14 strain, at 50.0 µM, stronger effect = higher value
Procedure: Growth inhibition of yeast strains with defined genetic alterations is measured as a screen for potential anti-cancer activity. Selected strains with alterations in DNA damage repair or cell cycle control were exposed to compounds and growth inhibition was measured relative to vehicle treated controls. The strain used in this assay is cln2 rad14

Structure (SMILES) | growth inhibition
O=C1C=CC=C/C1=C1\N=C(c2ccccc2OCC(=O)c2ccc(Br)cc2)SS1 | 8.75%
CC1=CC(=O)c2ccc(C)cc2C1=O | -18.9%
COC(=O)C(=O)C(C(=O)C(=O)Nc1ccccc1OC)c1nc2ccc([N+](=O)[O-])cc2[nH]c1=O (stereo not given) | -19.6%
Cc1ccc2c(sc(-c3ccc4c(c3)sc(-c3ccc5c(c3)sc(-c3ccc(N(C)C)cc3)[n+]5C)[n+]4C)[n+]2C)c1S(=O)(=O)O (tested in a mixture with another compound) | 40.1%
O=C(Nc1cccc(NC(=O)C(=O)C2CCC3=C(Sc4ccccc4N3)C2=O)n1)C(=O)C1CCC2=C(Sc3ccccc3N2)C1=O (stereo not given) | 5.2%
Cc1ccc(F)cc1NC(=O)O/N=C(\Cl)C(C)C | 3.85%
CCOC(=O)C(=O)C(CCC(=O)c1ccc2ccccc2c1O)C(=O)OCC (stereo not given) | 4.25%
COc1ccc(N=C(C)C(C)=Nc2ccc(OC)cc2)cc1 | 14.1%
COC(=O)c1cnn2c1n[n+]([O-])c1ccccc12 | 15.9%
CC(C)n1c2c([n+](C)c1/C=C/c1ccccc1)C(=O)c1ccccc1C2=O | 88.9% (active)
COc1ccc2nc(N/N=C/c3ccc(C)s3)cc(C)c2c1 | 24.4%
C=C1C(=O)O[C@H]2C[C@@]3(C)[C@H](O)CCC(=C)[C@@H]3[C@@H](OC(C)=O)[C@H]12 | -6.7%
COc1ccc2nc(NC(=O)/C(C#N)=C/c3ccccc3)sc2c1 | -3.3%
COc1cc2c3cc1Oc1c(OC)c(OC)cc4c1C(Cc1ccc(O)c(c1)-c1cc(ccc1OC)CC3N(C)CC2)N(C)CC4 (stereo not given) | 0.5%
COc1cc(Oc2c(C)c(Cl)c(OC)c(Cl)c2OC)c2c(c1Cl)COC2=O | 17.6%
CNC(=S)/C(=N\Nc1nc[nH]c1C(N)=O)C(N)=S | -0.8%
COC(=O)C(C(=O)C(=O)NC1Nc2ccc(C)cc2S1)c1nc2ccc(Cl)cc2[nH]c1=O (stereo not given) | 21.1%
Cc1ccc(OC2CC(n3cnc4ncnc(Cl)c43)OC2Oc2ccc(C)cc2)cc1 (stereo not given) | 8.4%
N#CC1(C#N)C2CCCCC23OC(=N)C1(C#N)C(c1ccco1)O3 (stereo not given) | -17.1%
CC(=Nc1ccncc1)C(C)=Nc1ccncc1 | 88.8% (active)

Structure (SMILES) | growth inhibition
COc1ccc2c(c1)N(C(C)=O)CN1C(=O)CCC21 (stereo not given) | 21.8%
Cc1ccc(OCC2OC(n3cnc4nc(Cl)nc(Cl)c43)CC2Oc2ccc(C)cc2)cc1 (stereo not given) | 50.2%
Cc1ccc(NC2=N/C(=C/c3ccccc3)C(Cl)=N2)cc1 | 10.9%
CC/C(Cl)=N\OC(=O)Nc1ccc(OC)cc1 | 2.6%
N#CC1(C#N)C2CCCCC23OC(=N)C1(C#N)C(c1ccccc1)O3 (stereo not given) | -15.3%
CCCCCCCCCC(=O)CC(=O)c1c(O)cc(O)cc1O | 22.4%
C=C1C(=O)OC2/C=C(\CO)CC/C=C(\CO)CC(OC(=O)C(C)C)C12 (stereo not given) | 24.4%
CCO/C=N\C1=C(C#N)SC2=N/C(=C\c3ccc(OC)cc3)C(=O)N21 | 6.45%
Clc1ccc(C2C3COc4ccccc4C3=NN2c2ccccc2)cc1 (stereo not given) | 0.5%
CC1=C(/C=C/C(C)=C/C=C/C(C)=C/C(=O)Nc2ccc(O)cc2)C(C)(C)CCC1 | 6.45%
CCOC(=O)COc1cc(-c2ccccc2)nc2cc(F)ccc12 | -18.4%
COc1cc(N(CCC#N)CCC#N)ccc1/C(N=Nc1ccc(Cl)cc1)=N/NC(=O)c1cc(Br)ccc1O | 7.2%
CCOc1cc2c(cc1O)C=C[C@@H]1[C@@H]2CC[C@]2(C)[C@@H](O)CC[C@@H]12 | 26.7%
CO/C(N)=C(\C#N)N=Cc1ccc2ccccc2c1 | 19.1%
Cc1ccc(/C=N/Nc2nc3ccccc3s2)s1 | 0.7%
CC1(C)Oc2ccc3c(=O)cc(-c4ccc(F)cc4)oc3c2C1C(=O)O (stereo not given) | -9.1%
COC(=O)C(=O)C(C(=O)C(=O)Nc1ccccc1C(C)=O)c1nc2ccc(C(=O)c3ccccc3)cc2[nH]c1=O (stereo not given) | 28.6%
C/C(=C\COc1cc(O)c2c(c1)C(=O)c1cc(C)cc(O)c1C2=O)CCC1OC1(C)C (stereo not given) | -0.65%
Cc1ccc(OCC2OC(n3cnc4c(Cl)nc(Cl)nc43)CC2Oc2ccc(C)cc2)cc1 (stereo not given) | 7.45%
CCC(C)C1(O)OC2CC3(C)OC(=CC3=O)/C(C)=C\C3OC(=O)C1(C)C32 (stereo not given) | 6.4%
